In assay [1] the target is Thyrotropin-releasing hormone receptor (Homo sapiens) (UniProt P34981). Briefly: qHTS assay to identify small molecule agonists of the thyrotropin-releasing hormone receptor (TRHR) signaling pathway (AID 1346891; calls by dose curve;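 also: HEK293 cells expressing TRHR with calcium dye readout; series mostly up to about 58 µM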). In short, it runs like this:
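Cells: TRHR-Hek293, seeded and incubated 18 h. Dye loading: 2 h at 37 °C. Compound added from DMSO stock by pin tool. Read-out: kinetic calcium fluorescence over 3 min.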

Assay [2] in a line: Human pregnane X receptor (PXR) small molecule agonists, qHTS cell viability counter screen (AID 1346977). Also: nearly all actives have a fitted effect of over 50% in size. In short, it runs like this: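 Cytotoxicity counter screen run in the same wells as the PXR luciferase assay, using PXR-Luc HepG2 cells in charcoal-stripped serum medium. Viability: CellTiter-Fluor fluorescence after 24hr compound treatment.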
Assay [3] can be described thus: Caspase-3/7 induction in HepG2 cells by small molecules, qHTS assay (AID 1346978). Also: nearly all actives have a fitted effect of over 15% in size. In short, it runs like this:
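Wild-type HepG2 cells (2,000/well) were settled 5 h at 37 C, 5% CO2, then exposed to compounds in DMSO for 17 h. Caspase-3/7 activity was read by luminescence 30 min after adding Caspase-Glo 3/7 reagent at room temperature.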

The nature of assay [4]: Caspase-3/7 induction in CHO-K1 cells by small molecules, qHTS cell viability counter screen (AID 1346979). Also: nearly all actives have a fitted effect of over 35% in size. The essentials:
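Cytotoxicity counter screen run in parallel with the caspase-3/7 assay: CHO-K1 cells, 16hr compound treatment at 37C, then CellTiter-Fluor for 1hr before fluorescence reading.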

A short description of assay [5]: Caspase-3/7 induction in CHO-K1 cells by small molecules, qHTS assay (AID 1346980). Also: nearly all actives have a fitted effect of over 15% in size. In short, it runs like this: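 Wild-type cells were seeded at 1,500 per well and settled 5 hr at 37 C, 5% CO2, then exposed to DMSO-dissolved compounds for 17 hr. Caspase-Glo 3/7 reagent was added, and luminescence was read after 30min at room temperature.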
A short description of assay [6]: Caspase-3/7 induction in HepG2 cells by small molecules, qHTS cell viability counter screen (AID 1346981). Also: series mostly up to about 92 µM; nearly all actives have a fitted effect of over 30% in size. In short, it runs like this:
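After a 5-hr attachment period at 37 C and 5% CO2, wild-type HepG2 cells received compounds in DMSO. Sixteen hours later CellTiter-Fluor was dispensed and the fluorescent signal quantified after a further hour.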

Assay [7] deals with Nuclear receptor subfamily 1 group I member 2 (Homo sapiens) (UniProt O75469). Briefly: Human pregnane X receptor (PXR) small molecule agonists, qHTS assay (AID 1346982). Also: nearly all actives have a fitted effect of over 35% in size. Also: potency is read from the fitted curve at half-maximal effect. In short, it runs like this:
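Tox21 qHTS; PXR-Luc HepG2; compounds pinned from DMSO; 24 hr, 37 C; ONE-Glo luciferase detection, 30 min room temperature.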

Assay [8] has as its target Acetylcholinesterase (Homo sapiens) (UniProt P22303). Briefly: Acetylcholinesterase (AChE) small molecule antagonists: colormetric cell-based qHTS assay (AID 1347395; calls by dose curve; also: nearly all actives have a fitted effect of over 30% in size; also: potency is read from the fitted curve at half-maximal effect). The essentials:
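Cells (SH-SY5Y, 2,000 per well) are seeded and left overnight at 37 C. Compound is added for 30 min, then DTNB and acetylthiocholine for a further 90 min at 37 C before absorbance-based thiocholine detection.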

Assay [9] shares this target. Briefly: Acetylcholinesterase (AChE) small molecule antagonists: enzyme-based qHTS assay (AID 1347397; calls by dose curve; also: nearly all actives have a fitted effect of over 55% in size; also: potency is read from the fitted curve at half-maximal effect). Conditions: Potency: AChE enzyme activity inhibition; outcome: AChE enzyme activity inhibition. In short, it runs like this:
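Tox21 library chemicals are tested in qHTS format against recombinant human AChE. The enzyme, dispensed at 50 mU/mL, sits with compound for 30 min at room temperature. A DTNB–acetylthiocholine cocktail follows, and colour is read after 10 min.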

Assay [10] shares this target. Briefly: Acetylcholinesterase (AChE) small molecule antagonists: fluorescence cell-based qHTS assay (AID 1347398; calls by dose curve; also: nearly all actives have a fitted effect of over 50% in size; also: potency is read from the fitted curve at half-maximal effect). The note with it: Potency: AChE activity; outcome: AChE activity. The essentials:
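Cellular AChE inhibition: SH-SY5Y cells treated with test chemical for 30 min at 37 C, then acetylthiocholine hydrolysis followed over 40 min at room temperature via thiocholine-reactive Thiolite Green fluorescence (490/520 nm).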

Assay [11] has the same target. Briefly: Acetylcholinesterase (AChE) small molecule antagonists: enzyme-based qHTS assay with human liver microsomes (AID 1347399; calls by dose curve; also: nearly all actives have a fitted effect of over 60% in size). Conditions: Potency: qHTS inhibition; outcome: qHTS inhibition. In short, it runs like this: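 Recombinant human AChE (50 mU/mL in the enzyme mix) and human liver microsomes (0.25 mg/mL final) were preincubated with compound and NADPH (0.25 mg/mL final) for 30 min at 37 C. Acetylthiocholine/DTNB was then added; thiocholine was read colorimetrically after 10 min at room temperature.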

In assay [12] the target is Cytochrome P450 2D6 (Homo sapiens) (UniProt P10635). Briefly: Cytochrome P450 Family 2 Subfamily D Member 6 (CYP2D6) small molecule antagonists: luciferase reporter qHTS assay (AID 1671196). Also: series mostly up to about 120 µM; nearly all actives have a fitted effect of over 50% in size. The essentials: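 Room-temperature luminescent CYP2D6 activity assay: compound preincubated 10 min with enzyme–substrate mix, NADPH-initiated reaction 1 h, detection reagent 20 min before reading.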
Sequence of Cytochrome P450 2D6 (Homo sapiens) (P10635 whole entry, looked up): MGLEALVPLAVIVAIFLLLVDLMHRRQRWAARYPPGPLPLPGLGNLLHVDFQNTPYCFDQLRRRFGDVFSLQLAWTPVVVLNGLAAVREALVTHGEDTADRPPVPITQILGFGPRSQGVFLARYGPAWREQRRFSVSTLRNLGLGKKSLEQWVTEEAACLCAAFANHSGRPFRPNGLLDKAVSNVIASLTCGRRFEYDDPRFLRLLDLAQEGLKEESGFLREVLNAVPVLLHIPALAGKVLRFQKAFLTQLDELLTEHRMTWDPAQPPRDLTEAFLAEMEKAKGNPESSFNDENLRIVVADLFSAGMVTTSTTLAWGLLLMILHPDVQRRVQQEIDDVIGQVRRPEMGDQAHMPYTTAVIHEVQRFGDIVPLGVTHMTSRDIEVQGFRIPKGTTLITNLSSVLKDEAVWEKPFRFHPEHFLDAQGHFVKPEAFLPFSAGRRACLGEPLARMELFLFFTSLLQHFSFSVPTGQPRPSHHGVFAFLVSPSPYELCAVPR

For assay [13], the target named is Cytochrome P450 2C19 (Homo sapiens) (UniProt P33261). Briefly: Cytochrome P450 Family 2 Subfamily C Member 19 (CYP2C19) small molecule antagonists: luciferase reporter qHTS assay (AID 1671197). Also: nearly all actives have a fitted effect of over 65% in size. Also: potency is read from the fitted curve at half-maximal effect. The essentials:
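CYP2C19 P450-Glo, 1536-well qHTS. Cpd + enzyme/proluciferin substrate 10 min RT; + NADPH regen, 37C 1 h; stop with luciferin detection reagent, 20 min RT, luminescence (RLU). Pos ctrl ketoconazole.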

Assay [14] deals with Cytochrome P450 2C9 (Homo sapiens) (UniProt P11712). Briefly: Cytochrome P450 Family 2 Subfamily C Member 9 (CYP2C9) small molecule antagonists: luciferase reporter qHTS assay (AID 1671198). Also: nearly all actives have a fitted effect of over 50% in size. Also: potency is read from the fitted curve at half-maximal effect. The essentials:
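CYP2C9 activity was measured with a P450-Glo proluciferin substrate. Enzyme–substrate mix was held with compound for 10 min at room temperature, then NADPH regeneration solution was added for 1 h at 37C. Luciferin product was read as luminescence.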

The target in assay [15] is Voltage-gated inwardly rectifying potassium channel KCNH2 (Homo sapiens) (UniProt Q12809). Briefly: Human Ether-a-go-go-Related Gene (hERG) channel small molecule antagonists: fluorescence cell-based qHTS assay (AID 1671200). In short, it runs like this: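 Fluorescence at 540 nm emission (480 nm excitation) was recorded kinetically for 2 min at 1-second intervals once the thallium-containing stimulus reached cells previously loaded with FluxOR II dye.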

For assay [16], the target named is Cytochrome P450 3A4 (Homo sapiens) (UniProt P08684). Briefly: Cytochrome P450 Family 3 Subfamily A Member 4 (CYP3A4) small molecule antagonists: luciferase reporter qHTS assay (AID 1671201). The essentials:
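qHTS, 1536-well. CYP3A4 + proluciferin substrate, cpd 10 min RT → NADPH regen 1 h RT → detection reagent 20 min → luminescence (RLU). Ketoconazole positive control.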

The target of assay [17] is Cytochrome P450 1A2 (Homo sapiens) (UniProt P05177). Briefly: Cytochrome P450 Family 1 Subfamily A Member 2 (CYP1A2) small molecule antagonists: luciferase reporter qHTS assay (AID 1671199). Also: nearly all actives have a fitted effect of over 50% in size. Also: potency is read from the fitted curve at half-maximal effect. In short, it runs like this: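 Room-temperature CYP1A2 reaction with proluciferin substrate: compounds added from DMSO, 10 min preincubation, NADPH regeneration for 1 h. Luciferin detection reagent then added; luminescence recorded as RLU.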
Sequence of Cytochrome P450 1A2 (Homo sapiens) (P05177 whole entry, looked up): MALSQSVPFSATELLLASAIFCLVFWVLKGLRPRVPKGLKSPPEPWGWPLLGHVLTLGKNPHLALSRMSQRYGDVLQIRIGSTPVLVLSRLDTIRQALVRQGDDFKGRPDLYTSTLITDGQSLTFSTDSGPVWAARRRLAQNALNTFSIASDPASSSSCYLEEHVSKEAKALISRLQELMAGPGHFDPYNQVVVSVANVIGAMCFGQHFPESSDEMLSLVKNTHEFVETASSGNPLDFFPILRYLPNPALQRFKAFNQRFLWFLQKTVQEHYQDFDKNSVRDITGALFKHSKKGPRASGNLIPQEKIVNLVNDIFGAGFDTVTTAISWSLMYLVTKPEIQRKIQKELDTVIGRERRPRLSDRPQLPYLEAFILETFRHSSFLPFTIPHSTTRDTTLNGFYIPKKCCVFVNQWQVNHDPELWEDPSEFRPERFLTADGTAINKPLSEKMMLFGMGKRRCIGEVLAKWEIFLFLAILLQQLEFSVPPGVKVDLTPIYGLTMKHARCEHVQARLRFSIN

The target of assay [18] is Nuclear receptor subfamily 1 group I member 2 (Rattus norvegicus) (UniProt Q9R1A7). Briefly: Rat pregnane X receptor (rPXR) activation by small molecules, qHTS assay (AID 1346983). Also: nearly all actives have a fitted effect of over 20% in size. Conditions: rPXR luciferase reporter cells, One-Glo luminescence, 24 h; stronger effect = higher value. In short, it runs like this: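 Cell-based rPXR luciferase reporter assay, 2,000 cells per well, rested 5hr at 37 C before compound addition in DMSO, then 24 hr at 37 C. One-Glo reagent was added and luminescence read after 30 min at room temperature.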
Sequence of Nuclear receptor subfamily 1 group I member 2 (Rattus norvegicus) (Q9R1A7 whole entry, looked up): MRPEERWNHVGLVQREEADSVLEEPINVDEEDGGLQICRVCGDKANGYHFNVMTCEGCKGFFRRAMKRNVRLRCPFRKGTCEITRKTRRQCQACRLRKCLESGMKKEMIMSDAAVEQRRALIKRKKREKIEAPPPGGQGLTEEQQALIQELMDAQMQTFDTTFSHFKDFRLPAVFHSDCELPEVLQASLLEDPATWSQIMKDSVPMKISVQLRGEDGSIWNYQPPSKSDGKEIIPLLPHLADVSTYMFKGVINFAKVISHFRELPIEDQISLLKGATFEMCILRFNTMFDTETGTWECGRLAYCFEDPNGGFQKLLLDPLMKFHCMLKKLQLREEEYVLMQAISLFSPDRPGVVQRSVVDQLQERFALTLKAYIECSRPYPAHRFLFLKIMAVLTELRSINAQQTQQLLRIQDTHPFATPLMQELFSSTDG

Assay [19] addresses Nuclear receptor subfamily 1 group I member 2 (Homo sapiens) (UniProt O75469). Briefly: Human pregnane X receptor (PXR) activation by small molecules, qHTS assay (AID 1346985). Also: nearly all actives have a fitted effect of over 40% in size. In short, it runs like this: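 DPX-2 cells (HepG2 co-transfected with a PXR response element and a CYP3A4-promoter luciferase construct) were seeded at 2,000 per well, rested 5 hr at 37C, then exposed to DMSO-dissolved compounds for 24 hr. Activation was read as luciferase luminescence.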

Several values for one entry are separate records, joined by “and”; a condition that tells them apart may be missing. Identical values can stand only once. Inconclusive results are not listed. A structure can be active in one record and inactive in another. Activity calls are given as the source filed them. Unless noted, calls follow the shape of the dose curve; as a rule, active = well fitted curve in the direction sought with a large enough effect in the repeat runs; inconclusive = weak or mixed curves; inactive = no such curve, though single readings can be large; an effect the other way counts as inactive or inconclusive.
% is scaled to controls: 0 for no effect and ±100 for the full control effect.

Sequence of Cytochrome P450 2C19 (Homo sapiens) (P33261 whole entry, looked up): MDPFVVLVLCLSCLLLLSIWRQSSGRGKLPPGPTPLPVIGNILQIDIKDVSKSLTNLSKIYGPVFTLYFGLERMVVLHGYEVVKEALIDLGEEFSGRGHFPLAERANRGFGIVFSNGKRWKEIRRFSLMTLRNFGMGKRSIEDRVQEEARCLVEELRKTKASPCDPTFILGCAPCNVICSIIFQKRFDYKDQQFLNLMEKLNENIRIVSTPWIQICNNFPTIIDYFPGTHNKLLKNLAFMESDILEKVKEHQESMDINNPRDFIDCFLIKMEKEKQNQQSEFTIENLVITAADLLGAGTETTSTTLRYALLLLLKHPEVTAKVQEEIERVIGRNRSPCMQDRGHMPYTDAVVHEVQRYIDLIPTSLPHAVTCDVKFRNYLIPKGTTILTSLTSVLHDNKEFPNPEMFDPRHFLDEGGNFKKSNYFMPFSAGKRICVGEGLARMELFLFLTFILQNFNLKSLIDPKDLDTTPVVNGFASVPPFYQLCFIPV
Sequence of Thyrotropin-releasing hormone receptor (Homo sapiens) (P34981 whole entry, looked up): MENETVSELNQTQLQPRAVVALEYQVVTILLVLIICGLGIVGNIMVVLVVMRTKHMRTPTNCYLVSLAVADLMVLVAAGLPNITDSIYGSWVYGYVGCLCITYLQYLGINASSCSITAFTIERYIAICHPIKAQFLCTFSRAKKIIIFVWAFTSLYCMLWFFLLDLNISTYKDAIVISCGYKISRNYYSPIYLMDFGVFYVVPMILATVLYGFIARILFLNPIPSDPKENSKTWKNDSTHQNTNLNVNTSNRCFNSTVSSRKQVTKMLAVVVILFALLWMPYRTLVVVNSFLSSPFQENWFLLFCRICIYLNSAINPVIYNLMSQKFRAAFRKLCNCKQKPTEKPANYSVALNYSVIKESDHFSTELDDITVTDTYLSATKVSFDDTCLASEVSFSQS
Sequence of Cytochrome P450 3A4 (Homo sapiens) (P08684 whole entry, looked up): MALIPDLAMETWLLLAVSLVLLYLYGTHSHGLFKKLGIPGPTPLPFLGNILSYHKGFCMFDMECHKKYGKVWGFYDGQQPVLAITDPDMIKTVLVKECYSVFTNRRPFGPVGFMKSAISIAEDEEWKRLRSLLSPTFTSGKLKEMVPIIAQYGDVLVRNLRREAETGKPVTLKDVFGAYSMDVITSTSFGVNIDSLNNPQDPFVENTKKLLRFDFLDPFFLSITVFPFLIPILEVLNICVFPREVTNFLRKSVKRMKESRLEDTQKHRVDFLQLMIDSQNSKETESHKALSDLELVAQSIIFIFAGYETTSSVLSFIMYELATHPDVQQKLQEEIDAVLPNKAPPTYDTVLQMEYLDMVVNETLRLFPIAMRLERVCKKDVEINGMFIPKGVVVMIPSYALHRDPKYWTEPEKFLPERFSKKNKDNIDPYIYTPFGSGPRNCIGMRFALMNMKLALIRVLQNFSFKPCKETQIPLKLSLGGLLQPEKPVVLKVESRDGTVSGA
Sequence of Acetylcholinesterase (Homo sapiens) (P22303 whole entry, looked up): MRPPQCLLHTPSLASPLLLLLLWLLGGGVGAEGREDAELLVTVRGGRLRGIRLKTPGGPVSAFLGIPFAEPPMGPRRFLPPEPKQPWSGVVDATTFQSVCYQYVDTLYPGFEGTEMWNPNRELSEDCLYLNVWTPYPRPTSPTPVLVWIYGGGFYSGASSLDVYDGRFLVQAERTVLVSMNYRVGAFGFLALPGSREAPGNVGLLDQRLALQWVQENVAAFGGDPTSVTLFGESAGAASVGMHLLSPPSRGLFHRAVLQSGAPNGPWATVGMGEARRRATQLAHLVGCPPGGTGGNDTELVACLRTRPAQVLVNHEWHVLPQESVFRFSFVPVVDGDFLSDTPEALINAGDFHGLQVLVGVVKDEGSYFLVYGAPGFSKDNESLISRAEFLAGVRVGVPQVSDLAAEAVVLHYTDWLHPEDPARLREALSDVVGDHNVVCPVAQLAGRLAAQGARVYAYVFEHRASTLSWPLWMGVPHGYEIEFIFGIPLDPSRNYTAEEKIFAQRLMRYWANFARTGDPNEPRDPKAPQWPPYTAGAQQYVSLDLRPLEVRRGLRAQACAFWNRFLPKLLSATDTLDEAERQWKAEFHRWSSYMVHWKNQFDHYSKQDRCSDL
Sequence of Cytochrome P450 2C9 (Homo sapiens) (P11712 whole entry, looked up): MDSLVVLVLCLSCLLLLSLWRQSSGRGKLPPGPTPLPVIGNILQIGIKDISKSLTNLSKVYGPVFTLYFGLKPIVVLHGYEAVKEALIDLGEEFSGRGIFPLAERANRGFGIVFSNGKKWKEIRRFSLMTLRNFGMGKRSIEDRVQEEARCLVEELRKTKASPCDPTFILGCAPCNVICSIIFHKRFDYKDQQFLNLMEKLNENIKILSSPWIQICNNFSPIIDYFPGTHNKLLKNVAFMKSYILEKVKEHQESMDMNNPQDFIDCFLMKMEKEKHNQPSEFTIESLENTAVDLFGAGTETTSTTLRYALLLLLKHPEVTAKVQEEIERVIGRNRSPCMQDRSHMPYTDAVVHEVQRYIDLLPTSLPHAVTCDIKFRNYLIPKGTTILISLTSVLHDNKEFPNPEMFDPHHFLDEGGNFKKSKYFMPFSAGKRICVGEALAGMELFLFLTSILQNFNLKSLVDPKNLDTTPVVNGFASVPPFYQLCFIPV
Sequence of Nuclear receptor subfamily 1 group I member 2 (Homo sapiens) (O75469 whole entry, looked up): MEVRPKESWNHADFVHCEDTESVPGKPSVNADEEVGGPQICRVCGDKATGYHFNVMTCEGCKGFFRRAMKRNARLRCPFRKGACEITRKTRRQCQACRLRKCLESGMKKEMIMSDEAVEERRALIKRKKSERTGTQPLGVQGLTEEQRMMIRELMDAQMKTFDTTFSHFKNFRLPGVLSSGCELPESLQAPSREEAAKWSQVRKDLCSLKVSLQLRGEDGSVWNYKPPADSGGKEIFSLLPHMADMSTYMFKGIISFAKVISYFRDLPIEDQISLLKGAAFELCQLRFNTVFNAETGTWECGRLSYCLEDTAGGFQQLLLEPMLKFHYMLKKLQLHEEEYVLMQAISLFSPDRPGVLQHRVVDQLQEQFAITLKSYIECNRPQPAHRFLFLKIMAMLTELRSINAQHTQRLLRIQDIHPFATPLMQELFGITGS

Turning to `CC(C)N(Cc1ccccc1)C(=O)C(C)(C)C`, the molecule was classed as inactive in [1], in assay [3] and in [5]. In addition, the Potency entry in assay [2], in assay [4], in [6], in assay [7], in [8] and in [9] was “inactive” each time. Further, the Potency entry in [10], in assay [11], in [12], in assay [15] and in assay [16] was “inactive” in each case. The results for the Potency in assay [13] and in assay [14] were 20 µM (active) and 35.6 µM (active), respectively.
In the case of `O=C(Cl)c1ccccc1`, the result in [1], in assay [3] and in assay [5] was inactive. Moreover, the Potency entry in assay [2], in [4], in assay [6], in assay [7], in assay [8] and in assay [9] was “inactive” in each case. Further, the Potency result in [10], in [11], in [12], in assay [17], in [15] and in assay [16] was “inactive” throughout. Also, in assay [13], the Potency was 41.1 µM (active).
Consider `CCOC(=O)CC(SP(=S)(OC)OC)C(=O)OCC` (configuration not stated), for which the molecule was called inactive in [1], in [3] and in assay [5]. Further, the Potency entry in assay [2], in assay [4], in assay [6], in assay [19], in assay [9] and in [10] was “inactive” throughout. In addition, the Potency entry in assay [11], in assay [12] and in assay [15] was “inactive” each time. The Potency in assay [7] was 12.2 µM (active) and inactive; in assay [8] it was 62.1 µM (active) and inactive; in assay [13], 178 nM (active) and 436 nM (active); in assay [14], 1.19 µM (active) and 1.38 µM (active); in assay [17] it was 2.24 µM (active) and 1.62 µM (active). For the same molecule, the max activation in assay [18] was 0.377% (inactive).
Turning to `N#CN`, the result in assay [1], in [3] and in assay [5] was inactive. Further, the Potency result in assay [2], in assay [4], in [6], in assay [7], in assay [19] and in assay [8] was “inactive” each time. In addition, the Potency entry in assay [9], in [10], in [11], in assay [12], in assay [13] and in assay [14] was “inactive” each time. Besides, the Potency result in [17], in [15] and in assay [16] was “inactive” each time. For the same molecule, the max activation in [18] was 0.661% (inactive).
As to `C[C@]12C=CC(=O)C=C1CC[C@@H]1[C@@H]2CC[C@@]2(C)[C@H]1CC[C@]2(C)O`, the call in assay [1], in assay [3] and in assay [5] was inactive. The Potency result in assay [2], in assay [4], in [6], in assay [7], in assay [8] and in assay [9] was “inactive” throughout. Besides, the Potency entry in assay [10], in assay [11], in [12], in assay [13], in [17] and in assay [15] was “inactive” each time. Moreover, the Potency entry in assay [16] is “inactive”. Besides, in assay [18], the max activation is -4.23% (inactive).
`COP(=O)(OC)O/C(C)=C/C(=O)N(C)C`: the molecule was called inactive in [1], in [3] and in [5]. For the same molecule, the Potency entry in assay [2], in [4], in [6], in [7], in [11] and in assay [12] was “inactive” throughout. Besides, the Potency result in [13], in assay [15] and in assay [16] was “inactive” in each case. The Potency in assay [8] is 40.2 µM (active); in assay [9], 63.7 µM (active); in assay [10] it was 14.3 µM (active).
As for `O=C(NC(=O)c1c(F)cccc1F)Nc1cc(Cl)c(F)c(Cl)c1F`, the molecule was classed as inactive in [1], in [3] and in assay [5]. For the same molecule, the Potency entry in [2], in assay [4], in assay [6], in [7], in [8] and in [9] was “inactive” throughout. For the same molecule, the Potency result in [10], in [11], in assay [12], in assay [15] and in assay [16] was “inactive” each time. For the same molecule, the Potency is 69.2 µM (active) in assay [13] and 30.9 µM (active) in assay [17].
